Reference: PubChem BioAssay (Tox21)
Inconclusive results are not listed. Unmarked numbers belong to inactive results. Calls come from the whole dose curve; as a rule, active = well fitted cell-killing curve with a large enough effect in the repeat runs; inconclusive = weak or mixed curves, or effect the other way; inactive = flat fitted curve, though single readings scatter.

Test: qHTS assay to identify small molecule agonists of the androgen receptor (AR) signaling pathway in the presence of an antagonist - cell viability counter screen (AID 1259379);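 note: MDA-kb2 human breast cancer cells carrying an MMTV luciferase reporter; nearly all actives have a fitted effect of over 25% in size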
Conditions: MDA-kb2 viability, CellTiter-Fluor, 16 h; series mostly up to 92.4 µM; activity change, negative = cytotoxicity: at the top concentration
Method in brief: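 Counter screen for cell viability run in parallel with the AR agonist-mode luciferase assay. MDA-kb2 cells were co-treated with nilutamide (3.0uM final) and compounds, then incubated 16 hr at 37C, and CellTiter-Fluor fluorescence was measured.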
% is set by controls: 0 for no effect and ±100 for the full control effect.

For `CCCCN1C=CN(C)C1`, the activity change, negative = cytotoxicity was 0.886% [at 19 µM].

Compared with `CCCC(C)C(=O)OCC` (stereo not given), `CCCCCCCCCCCCCCC(=O)O` is lower in “activity change, negative = cytotoxicity” value: 4.61% for the first, 2.21% for the second.

Going from `O=S(=O)(O)c1cccc2c(S(=O)(=O)O)cccc12` to `O=S(=O)(O)c1cccc2ccccc12`, the “activity change, negative = cytotoxicity” value falls from 6.69% to 0.524%.

First: [Ca+2]
Second: Nc1ccccn1
The “activity change, negative = cytotoxicity” value of the first is higher: 1.39% for the first, 0.352% for the second.

Compared with `O=C(O)CC(C(=O)O)S(=O)(=O)O` (stereo not given), `O=C(O)CNC(=O)c1ccc(CO)o1` is lower in “activity change, negative = cytotoxicity” value: 0.544% for the first, 0.215% for the second.

First: CC(=O)C1CCCCC1=O (stereo not given)
Second: CC12CCC(C(=O)C1=O)C2(C)C (stereo not given)
The “activity change, negative = cytotoxicity” value of the first is lower: 0.705% for the first, 2.85% for the second.

Compared with `CN(C)CCN(C)CCN(C)C`, `Nc1ccn([C@@H]2O[C@H](CO)[C@@H](O)C2O)c(=O)n1` (stereo not given in full) is lower in “activity change, negative = cytotoxicity” value: 1.09% for the first, -1% for the second.

First: C[C@H]1C[C@H]2[C@@H]3CCC4=CC(=O)C=C[C@]4(C)[C@H]3C(=O)C[C@]2(C)[C@@]1(O)C(=O)CO
Second: COc1cccc(OC)c1C(=O)N[C@@H]1C(=O)N2[C@@H]1SC(C)(C)[C@@H]2C(=O)O
The “activity change, negative = cytotoxicity” value of the first is higher: 1.73% [at 42.5 µM] for the first, -3.67% [at 42.5 µM] for the second.

First: CC[N+](C)(CC)CCOC(=O)C1c2ccccc2Oc2ccccc21
Second: CC[N+](CC)(CC(=O)Nc1c(C)cccc1C)Cc1ccccc1 (tested in a mixture with another compound)
The “activity change, negative = cytotoxicity” value of the first is lower: 0.0201% [at 42.5 µM] for the first, 0.0403% [at 42.5 µM] for the second.

Going from `CO/N=C(\C(=O)N[C@@H]1C(=O)N2C(C(=O)O)=C(CSc3nc(=O)c(O)nn3C)CS[C@H]12)c1csc(N)n1` to `CO[C@@]1(NC(=O)C(C(=O)O)c2ccc(O)cc2)C(=O)N2C(C(=O)O)=C(CSc3nnnn3C)CO[C@@H]21` (stereo not given in full), the “activity change, negative = cytotoxicity” value falls from 1.89% [at 42.5 µM] to -1.07% [at 42.5 µM].

First: CCOc1ccc2nc(S(N)(=O)=O)sc2c1
Second: CC(C)(C)C(=O)Oc1ccc(S(=O)(=O)Nc2ccccc2C(=O)NCC(=O)O)cc1
The “activity change, negative = cytotoxicity” value of the first is lower: 0.027% [at 42.5 µM] for the first, 3.67% [at 42.5 µM] for the second.

Compared with `NC(=O)N[C@@H](CCC(=O)O)C(=O)O`, `NCCCC[C@H](N[C@@H](CCc1ccccc1)C(=O)O)C(=O)N1CCC[C@H]1C(=O)O` is higher in “activity change, negative = cytotoxicity” value: -0.52% [at 42.5 µM] for the first, 0.345% [at 42.5 µM] for the second.

First: CNCC(O)c1ccc(O)c(O)c1 (stereo not given)
Second: CC(C)COC(=O)c1ccc(N)cc1
The “activity change, negative = cytotoxicity” value of the first is higher: 1.57% [at 42.5 µM] for the first, 0.885% [at 42.5 µM] for the second.

Compared with `CN(C)C(=O)Oc1cccc([N+](C)(C)C)c1`, `CC(C(=O)O)c1cccc(Oc2ccccc2)c1` (stereo not given) is higher in “activity change, negative = cytotoxicity” value: 1.8% [at 42.5 µM] for the first, 2.41% [at 42.5 µM] for the second.

First: Cc1c(N)c(=O)n(-c2ccccc2)n1C
Second: Cc1ccc(C(=O)c2ccc(CC(=O)O)n2C)cc1
The “activity change, negative = cytotoxicity” value of the first is lower: 0.137% [at 42.5 µM] for the first, 0.69% [at 42.5 µM] for the second.

Compared with `O=C(O)CCCC[P+](c1ccccc1)(c1ccccc1)c1ccccc1`, `C[N+]1(C)CCCC(OC(=O)C(O)(c2ccccc2)c2ccccc2)C1` (stereo not given) is higher in “activity change, negative = cytotoxicity” value: -1.61% [at 42.5 µM] for the first, 2.6% [at 42.5 µM] for the second.

First: COc1cc(C)nc(-n2nc(C)cc2OC)n1
Second: CN1[C@@H]2CC[C@H]1CC(OC(=O)C(O)c1ccccc1)C2 (stereo not given in full)
The “activity change, negative = cytotoxicity” value of the first is higher: 0.0902% [at 42.5 µM] for the first, -1.75% [at 42.5 µM] for the second.

Going from `CCCCCCCCCCCCCCCCCCO` to `NCCCC(N)(C(=O)O)C(F)F` (stereo not given), the “activity change, negative = cytotoxicity” value falls from 0.322% [at 42.5 µM] to 0.0864% [at 42.5 µM].

Molecule `CCN[C@@H]1C[C@H](N)[C@@H](OC2OC(CN)=CCC2N)[C@H](O)[C@H]1O[C@H]1OC[C@](C)(O)[C@H](NC)[C@H]1O` (stereo not given in full) has an activity change, negative = cytotoxicity of 0.828% [at 0.35 µM].

Test: qHTS assay to identify small molecule agonists of the estrogen receptor beta (ER-beta) signaling pathway - cell viability counter screen (AID 1259380); note: nearly all actives have a fitted effect of over 30% in size
Conditions: ER-beta-bla HEK293T viability, CellTiter-Glo luminescence, 16 h; series mostly up to 92.4 µM; activity change, negative = cytotoxicity: at the top concentration
Method in brief: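 In this qHTS counter screen, HEK293T cells carrying an ER-beta/UAS beta-lactamase reporter, grown in 2% charcoal-stripped FBS, received compound for 16 hr; ATP-based CellTiter-Glo luminescence was then read after 30 min at room temperature.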

In the case of `CCCCN1C=CN(C)C1`, the activity change, negative = cytotoxicity is reported as 2.46% [at 19 µM].

First: C[C@H]1C[C@H]2[C@@H]3CCC4=CC(=O)C=C[C@]4(C)[C@H]3C(=O)C[C@]2(C)[C@@]1(O)C(=O)CO
Second: COc1cccc(OC)c1C(=O)N[C@@H]1C(=O)N2[C@@H]1SC(C)(C)[C@@H]2C(=O)O
The “activity change, negative = cytotoxicity” value of the first is higher: 13% [at 42.5 µM] for the first, 6.21% [at 42.5 µM] for the second.

Going from `CC[N+](C)(CC)CCOC(=O)C1c2ccccc2Oc2ccccc21` to `CC[N+](CC)(CC(=O)Nc1c(C)cccc1C)Cc1ccccc1` (tested in a mixture with another compound), the “activity change, negative = cytotoxicity” value falls from 6.2% [at 42.5 µM] to 2.7% [at 42.5 µM].

First: CO/N=C(\C(=O)N[C@@H]1C(=O)N2C(C(=O)O)=C(CSc3nc(=O)c(O)nn3C)CS[C@H]12)c1csc(N)n1
Second: CO[C@@]1(NC(=O)C(C(=O)O)c2ccc(O)cc2)C(=O)N2C(C(=O)O)=C(CSc3nnnn3C)CO[C@@H]21 (stereo not given in full)
The “activity change, negative = cytotoxicity” value of the first is lower: 0.209% [at 42.5 µM] for the first, 0.334% [at 42.5 µM] for the second.

Going from `CC(=O)N[C@H]1[C@H]([C@H](O)[C@H](O)CO)OC(C(=O)O)=C[C@@H]1N=C(N)N` to `NC(=O)N[C@@H](CCC(=O)O)C(=O)O`, the “activity change, negative = cytotoxicity” value falls from 11.3% [at 42.5 µM] to 7.07% [at 42.5 µM].

First: CCOc1ccc2nc(S(N)(=O)=O)sc2c1
Second: CC(C)(C)C(=O)Oc1ccc(S(=O)(=O)Nc2ccccc2C(=O)NCC(=O)O)cc1
The “activity change, negative = cytotoxicity” value of the first is lower: 1.18% [at 42.5 µM] for the first, 9.89% [at 42.5 µM] for the second.

First: Cc1c(N)c(=O)n(-c2ccccc2)n1C
Second: Cc1coc2ccccc2c1=O
The “activity change, negative = cytotoxicity” value of the first is higher: 8.45% [at 42.5 µM] for the first, 4.11% [at 42.5 µM] for the second.

Compared with `NCCCC[C@H](N[C@@H](CCc1ccccc1)C(=O)O)C(=O)N1CCC[C@H]1C(=O)O`, `CN1[C@@H]2CC[C@H]1CC(OC(=O)C(O)c1ccccc1)C2` (stereo not given in full) is higher in “activity change, negative = cytotoxicity” value: -3.27% [at 42.5 µM] for the first, 1.87% [at 42.5 µM] for the second.

Going from `CC(C(=O)O)c1cccc(Oc2ccccc2)c1` (stereo not given) to `C[N+]1(C)CCCC(OC(=O)C(O)(c2ccccc2)c2ccccc2)C1` (stereo not given), the “activity change, negative = cytotoxicity” value rises from 1.8% [at 42.5 µM] to 3.9% [at 42.5 µM].

Going from `O=C(O)CCCC[P+](c1ccccc1)(c1ccccc1)c1ccccc1` to `CC(C)COC(=O)c1ccc(N)cc1`, the “activity change, negative = cytotoxicity” value falls from 2.73% [at 42.5 µM] to 1.99% [at 42.5 µM].

Compared with `COc1cc(C)nc(-n2nc(C)cc2OC)n1`, `NCCCC(N)(C(=O)O)C(F)F` (stereo not given) is higher in “activity change, negative = cytotoxicity” value: -1.87% [at 42.5 µM] for the first, 6% [at 42.5 µM] for the second.

First: O=S(=O)(O)c1cccc2c(S(=O)(=O)O)cccc12
Second: O=C(O)CC(C(=O)O)S(=O)(=O)O (stereo not given)
The “activity change, negative = cytotoxicity” value of the first is lower: 0.773% for the first, 7.1% for the second.

Compared with `[Ca+2]`, `CC(=O)C1CCCCC1=O` (stereo not given) is higher in “activity change, negative = cytotoxicity” value: 0.806% for the first, 3.96% for the second.

Going from `O=C(O)CNC(=O)c1ccc(CO)o1` to `CC12CCC(C(=O)C1=O)C2(C)C` (stereo not given), the “activity change, negative = cytotoxicity” value rises from -1.05% to 4.18%.

With `CN(C)CCN(C)CCN(C)C` the “activity change, negative = cytotoxicity” value was 0.0969%.

Molecule `CCN[C@@H]1C[C@H](N)[C@@H](OC2OC(CN)=CCC2N)[C@H](O)[C@H]1O[C@H]1OC[C@](C)(O)[C@H](NC)[C@H]1O` (stereo not given in full) has an activity change, negative = cytotoxicity of 6.54% [at 0.349 µM].
